Here are results for 89 compounds from PubChem BioAssay AID449762 (Southern Research Specialized Biocontainment Screening …, 2010).

Molecules are shown by their SMILES. Out of some 330,000 compounds screened, about 1,900 (0.58%) were called active. Not shown: some 4% with an inconclusive outcome. Only a sample is shown. Potency and affinity values are given separately. A number with no mark means an inactive call. No stated cut-off is given here; in the data, inconclusive means inhibition above about 70% without an active follow-up result; inactive means below that.

The assay can be described thus: M. tuberculosis growth inhibition, HTS (AID 449762).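 Further: bacterial growth assessed after seven days of incubation.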 Particulars: M. tuberculosis H37Rv growth inhibition, 7H9 media; at 25 µM; active compounds read high.
As to `Cn1c(=O)c2c(nc(CN3CCN(c4ccc(F)cc4)CC3)n2Cc2ccccc2F)n(C)c1=O`, the inhibition (as a rule, the change of the read-out against control, counted positive when it falls) was -1.15%. The figure for `Cc1cc(C(=O)OCC(=O)Nc2cccnc2Cl)c2ccccc2n1` is 3.92%; for `COc1ccc(OC)c(C(=O)NC(CC(N)=O)c2ccc(NCC3CC3)c([N+](=O)[O-])c2)c1` (centres undefined) it is 8.73%. Take `COc1ccc(CCNc2ccc(C(CC(N)=O)NC(=O)c3cc(OC)ccc3OC)cc2[N+](=O)[O-])cc1` (centres undefined): the inhibition was -2.34%. As to `Cc1cc(-n2c(C)cc(C(=O)COc3ccc(F)c(F)c3)c2C)no1`, the inhibition was 12.9%. As for `Cc1cc(C(=O)COc2ccc3ccc(=O)oc3c2)c(C)n1C`, the inhibition was -2.83%. As for `Cc1ccc(Cl)cc1N1CCN(Cc2cc3c(cc2O)CCC3)CC1`, the inhibition is -2.77%. Take `COc1cccc(CN(C)C(=O)c2cc(S(=O)(=O)NCc3ccccc3)ccc2C)c1OC`: the inhibition was -0.57%. As to `COc1ccc(-c2nc(C#N)c(NCc3cccnc3)o2)cc1OC`, the inhibition is -2.1%. In the case of `Cc1ccc(-n2cc(CNCCN3CCOC3=O)c(-c3ccc(F)cc3)n2)cc1`, the inhibition is 6%. Consider `COc1ccc(-c2nn(-c3ccccc3F)cc2CNCCn2nc(C)cc2C)cc1`, for which the inhibition is 63.9%. Consider `O=C(CS(=O)(=O)c1ccccc1)Nc1ccc(Cl)cn1`, for which the inhibition is -23.7%.

Consider `O=C(CCNC(=O)N1CC(=O)Nc2ccccc21)Nc1ccc(F)c(Cl)c1`, for which the inhibition is 1.86%. On to `Nc1nc(SCc2c(F)cccc2Cl)[nH]c(=O)c1-c1ccccc1`, for which the inhibition is 3.32%. `CCOC(=O)N1CCN(C(=O)CCS(=O)(=O)c2ccc3c(c2)CC(C)N3C(=O)CC)CC1` (centres undefined): the inhibition was 7.71%. Turning to `CCC(=O)N1c2ccc(S(=O)(=O)CCC(=O)N3CCN(c4ccccc4F)CC3)cc2CC1C` (centres undefined), the inhibition is -7.68%. Regarding `CCCCn1c(N)c(N(CC(C)C)C(=O)CCCc2nc3ccccc3s2)c(=O)[nH]c1=O`, the inhibition was -2.46%. Turning to `Cc1cc(C)n(S(=O)(=O)c2ccc3oc(=O)ccc3c2)n1`, the inhibition was 2.71%. The figure for `CCCCC(=O)NC(Nc1sc2c(c1C(N)=O)CCCC2)(C(=O)OCC)C(F)(F)F` (centres undefined) is 5.17%; for `Cc1ccc(-n2nnnc2SCC(=O)c2c(N)n(C3CC3)c(=O)[nH]c2=O)c(C)c1` it is -6.46%; for `COc1ccc(C(=O)C2CCCN(C3CSCCSC3)C2)c(OC)c1` (centres undefined) it is 5.9%.

For the compound `COc1ccc(C(=O)C2CCCN(C3CSCCSC3)C2)cc1OC` (centres undefined), the inhibition was -3.92%. Take `CCOC(=O)c1c(C)nc2sc(C(N)=O)c(N)c2c1-c1ccc(OC)cc1`: the inhibition is -6.87%.

Turning to `NC(=O)CCN(Cc1ccccc1)S(=O)(=O)c1ccccc1`, the inhibition is -1.39%. In the case of `CCCCNC(=O)COC(=O)CNC(=O)c1cc(Cl)cc([N+](=O)[O-])c1`, the inhibition is 6.26%. The figure for `C=CCn1cnc2c(oc3ccccc32)c1=O` is 0.22%. In the case of `c1ccc(-n2ncc3c(N4CCCCC4)ncnc32)cc1`, the inhibition is -3.33%.

Consider `c1ccc(CNc2ncnc3c2cnn3-c2ccccc2)cc1`, for which the inhibition is -6.95%.

As for `CCCCNc1ncnc2c1cnn2-c1ccccc1`, the inhibition is 11.5%. In the case of `CCN1CCN(c2ncnc3c2cnn3-c2ccccc2)CC1` it was -10%; in that of `CC(C)(C)c1ccc(-c2noc(C(=O)NN)n2)cc1`, -2.97%. `NS(=O)(=O)c1ccc(NC(=O)COC(=O)CN2C(=O)C3CC=CCC3C2=O)cc1` (centres undefined): the inhibition is -21.8%.

With `Cn1cc(C(=O)c2ccccc2)cc1-c1nc2ccccc2n1C`, the inhibition is 24.3%. In the case of `Cn1cc(C(=O)c2ccc(F)cc2)cc1-c1nc2ccccc2n1C`, the inhibition was 65.4%.

`O=C(COC(=O)c1ccccn1)Nc1ccc2c(c1)OCCO2`: the inhibition was -1.75%.

For `CNC(=O)COc1ccc(Nc2nnc(-c3ccc(C)c(S(N)(=O)=O)c3)c3ccccc23)cc1`, the inhibition is 3.37%.

As for `CC(=O)c1ccc(NC(=O)C(C)OC(=O)c2cccc(-n3cnnn3)c2)cc1` (centres undefined), the inhibition was -2.06%. In the case of `CCOC(=O)c1cn(Cc2ccc(Cl)cc2Cl)c2cc(C)nn2c1=O` it was -10.3%; in that of `COc1ccc(-c2cn(Cc3cccc(OC)c3)nn2)cc1`, -1.15%; in that of `CCCCCc1ccc(-c2cn(Cc3ccc(C)cc3)nn2)cc1`, 2.43%. As for `CCN(C(=O)COC(=O)c1cc(-c2ccc3cc(OC)ccc3c2)nc2ccccc12)C1CCS(=O)(=O)C1` (centres undefined), the inhibition is 12.4%. Regarding `CN1N=C(/C=C/c2ccccc2)CCC1=O`, the inhibition was -6.09%. The figure for `COC1C(OC(=O)c2ccc(C)[nH]2)C(O)C(Oc2ccc3c(O)c(NC(=O)c4ccc(O)c(CC=C(C)C)c4)c(=O)oc3c2Cl)OC1(C)C` (centres undefined) is -2.53%; for `Cc1c(O)ccc2c(O)c(NC(=O)c3ccc4c(c3)CCC(C)(C)O4)c(=O)oc12` it is 1.87%; for `COc1ccc([C@H]2CC(=O)C=C(c3cccc(CO)c3)C2)cc1` it is -3.53%.

For the compound `COc1cc(NC(=O)C/C(C)=N/NC(=O)c2cccc(O)c2)c(OC)cc1Cl`, the inhibition was -0.8%. In the case of `COc1cc(NC(=O)C/C(C)=N/NC(=O)Cc2ccccc2)c(OC)cc1Cl` it was 9.08%. With `COc1ccc(NS(=O)(=O)c2ccc(NC(=O)C3CCCO3)cc2)cc1` (centres undefined), the inhibition was -9.85%. As for `COc1cccc(C2(C)NC(=O)N(CC(=O)Nc3ccc(N4CCOCC4)cc3)C2=O)c1` (centres undefined), the inhibition was -10%.

Take `CCCCOc1cccc(C(=O)Nc2ccc(NC(=O)c3cccs3)cc2)c1`: the inhibition was 2.91%. Regarding `Cn1c(CNc2ccc(O)cc2)nc2ccccc21`, the inhibition is -0.5%. With `Cc1ccccc1NCc1nc2ccccc2n1C`, the inhibition was 2.8%.

`CC(=O)Nc1ccc(N2CCCCC2)cc1`: the inhibition was 1.6%. Regarding `CC(=O)Nc1ccc(S(=O)(=O)Nc2ccc(N3CCOCC3)cc2)cc1`, the inhibition is 1.49%. On to `O=C(O)c1cccc(N2C(=O)C3C4C=CC(C4=C(c4ccccc4)c4ccccc4)C3C2=O)c1` (centres undefined), for which the inhibition was 4.23%. Turning to `CC(=O)C[C@@H](O)CC(=O)[C@@H]1OC(=O)CCCCCCCCc2ccccc21`, the inhibition was 0.55%. Take `CCC(C)(C)NC(=O)C(c1ccncc1)N(Cc1ccc(C)cc1)C(=O)c1csnn1` (centres undefined): the inhibition was -0.23%.

With `N#CCNc1ccc([N+](=O)[O-])cc1C#N`, the inhibition is 2.63%. For the compound `COc1cc2c(cc1OC)C(C)N(C(=O)c1cc3c(s1)-c1c(C)cccc1OC3)CC2` (centres undefined), the inhibition was 60.6%. On to `Cc1ccc(C(=O)N/C(=C/c2ccco2)C(=O)O)cc1`, for which the inhibition is 0.79%. `Cc1ccc(C(=O)N/C(=C\c2cccc([N+](=O)[O-])c2)C(=O)OCN2C(=O)c3ccccc3C2=O)cc1`: the inhibition was 9.25%. On to `NN/C(=C\[N+](=O)[O-])Nc1ccccc1`, for which the inhibition is 69.9%.

In the case of `CS/C(=C\[N+](=O)[O-])Nc1ccc(Cl)cc1`, the inhibition is 55.3%. Turning to `CC(Sc1nnc(-c2cccs2)n1-c1ccccc1)C(=O)NCc1ccc2c(c1)OCO2` (centres undefined), the inhibition was -16.1%. `CCCCOc1ccc(C(=O)Nc2ccc(N3CCN(C(=O)C(C)C)CC3)cc2)cc1`: the inhibition is 11.1%. In the case of `Cc1cc(OC2CCCCC2)nc(-c2ccccc2O)n1`, the inhibition was -9.08%. `Cc1cc(Nc2ccccc2Cl)nc(-c2ccccc2O)n1`: the inhibition was 57.3%.

On to `O=C(Cn1nc(Cl)nc1Cl)c1ccc2c(c1)OCCO2`, for which the inhibition was 60.7%.

In the case of `O=C(Cn1ncc(Cl)c(Cl)c1=O)N1CCOCC1`, the inhibition was 2.21%. As to `CCOC(=O)c1sc(=NC(=O)c2ccc(C)c(C)c2)n(C)c1C`, the inhibition is 31.6%.

Consider `O=C(N/N=C/c1c[nH]c2ccccc12)c1sc2ccccc2c1Cl`, for which the inhibition was 1.35%. `O=C(N/N=C/c1cccnc1)c1sc2ccccc2c1Cl`: the inhibition is 66%. Regarding `CC(=O)NCCc1nc2cc(NC(=O)c3ccccc3Cl)ccc2n1C`, the inhibition was -3.12%. `Cc1cc(C(C)(C)C)oc1C(=O)OCC(=O)NC1CCCCC1`: the inhibition is 7.47%. For the compound `CS(=O)(=O)N1c2ccccc2[C@]2([C@@]34C[C@H]5C(=O)N[C@@H](Cc6ccccc6)C(=O)N5[C@@H]3N(S(C)(=O)=O)c3ccccc34)C[C@H]3C(=O)N[C@@H](Cc4ccccc4)C(=O)N3[C@H]12`, the inhibition is -2.63%. `CN1C(=O)[C@@H]2C[C@@]3([C@@]45C[C@H]6C(=O)N(C)[C@@H](Cc7ccccc7)C(=O)N6[C@@H]4Nc4ccccc45)c4ccccc4N[C@H]3N2C(=O)[C@@H]1Cc1ccccc1`: the inhibition is 11.8%. Consider `CCCCC1S/C(=N/N=C/c2ccco2)NC1=O` (centres undefined), for which the inhibition was 4.46%. On to `Cc1ccc(Cn2ccsc2=NC(=O)COC(=O)C(C)C)cc1`, for which the inhibition is -7.15%. The figure for `CCC(=O)OCC(=O)N=c1sccn1Cc1ccc(C)cc1` is 6.77%. Regarding `COc1ccccc1CN1CC(C(=O)N(C)CCc2nc3ccc(F)cc3[nH]2)CCC1=O` (centres undefined), the inhibition was 8.31%. For the compound `CN(Cc1nc2ccccc2[nH]1)C(=O)C1CCC(=O)N(CCc2cccc(F)c2)C1` (centres undefined), the inhibition was -0.88%. Take `Cc1cccc(NC(=S)NCC(C)CSc2ccc(Cl)cc2)c1` (centres undefined): the inhibition was 10.5%. As for `COc1cccc(C2NC(=O)NC(C)=C2C(=O)OCC2CCCCC2)c1` (centres undefined), the inhibition was -17.1%. In the case of `O=C(CSc1cccc(C(F)(F)F)c1)Nc1ccc(Cl)cc1Cl`, the inhibition was -3.06%. Regarding `COC(=O)[C@@H](NC(=O)N1CCN(c2cccc(C(F)(F)F)c2)CC1)C(C)C`, the inhibition is 5.31%. For the compound `COC(=O)[C@H](CC(C)C)NC(=O)N1CCN(c2cccc(C(F)(F)F)c2)CC1`, the inhibition was 1.6%. On to `Oc1ccccc1-c1nnc2n1CCCCC2`, for which the inhibition is -9.99%. In the case of `Clc1ccccc1-c1nnc2n1CCCCC2`, the inhibition is -3.29%. With `CCOc1cc(N2CCOCC2)c(OCC)cc1NC(=O)CN1C(=O)NC(C)(C2CC2)C1=O` (centres undefined), the inhibition was 8.07%.
